Out of some 380,000 compounds screened, about 4,000 (1.1%) were called active. Roughly 3% stayed inconclusive and do not appear here. The call rests on the fitted dose curve; in most records, active means well fitted activation curve with a large enough effect; inconclusive means small, poorly fitted or top-dose-only effect; inactive means no such curve, though single readings can be large or run the other way. Many of the other results were omitted from the sample, so actives are more common in it than they were.
Assay: qHTS Assay to Identify Small Molecule Activators of BRCA1 Expression; further: nearly all actives have a fitted effect of over 80% in size
Settings: MCF7-BRCA1-FFLuc reporter, luminescence, 48 h; series mostly up to 46.1 µM; activation: at the top concentration
Summary of the method: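 MCF7-BRCA1-FFLuc cells, 2000/well in phenol-red-free MEM, attached 2 h then treated 48 h at 37 C. Luciferase luminescence read 15 min after reagent; normalized to genistein maximum activation (10microM) and DMSO, concentration-response fitted.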
Potency means the concentration at half of the fitted maximal effect.

For `Cn1c(CCN2CCCCCC2)nc2cc(NC(=O)Nc3ccccc3)ccc21`, which Potency is on record?
The Potency was 7.94 µM (active).

Which “activation” value does the source give for `CC(C)c1ccc(NC(=O)CN(C)S(=O)(=O)c2ccc3c(c2)c(=O)n(C)c(=O)n3C)cc1` here?
Its value is 6.46% (inactive).

Which “activation” value does the source give for `O=C(CCCCn1c(=O)c2ccccc2n(CC(=O)Nc2cccc(C(F)(F)F)c2)c1=O)NCc1ccc2c(c1)OCO2` here?
Its value is 4.95% (inactive).

For `Cc1ccc(NC(=O)CSCC(=O)NC2CCCCC2)cc1`, which “activation” value is on record?
Its value is 17.2% (inactive).

For `COc1cc2nc(SCC(=O)Nc3ccccc3F)n3nc(-c4ccccc4)nc3c2cc1OC`, which “activation” value is on record?
Its value is 0% (inactive).

With `COc1ccc(Cl)cc1NC(=O)CSc1nc(-c2cccs2)cc(C(F)(F)F)n1` as the compound, how does the “activation” value read?
The value was -14.4% (inactive).

With `CCC(=O)N1N=C(c2ccc(OC)cc2)CC1c1cn(-c2ccccc2)nc1-c1cccs1` (configuration not stated) as the compound, how does the “activation” value read?
Its value is 6.03% (inactive).

For `Cc1ccc(S(=O)(=O)c2nc(NCCCn3ccnc3)sc2Cl)cc1`, which “activation” value is on record?
The value was -18.5% (inactive).

Which Potency does the source give for `CCN(CC)C(=O)CSc1nnc(-c2cccc(OC)c2)o1` here?
The Potency was 11.2 µM (active).

Which “activation” value does the source give for `Cc1cc(/C=C2/SC(=O)N(CC(=O)N3CCCC3)C2=O)ccc1N1CCOCC1` here?
Its value is 24.6% (inactive).

Which “activation” value does the source give for `COC(=O)C1=C(C(=O)OC)[C@@H]2N(Cc3ccccc3)c3ccccc3[C@@]23C[C@@H](C(=O)OC)N(S(=O)(=O)c2ccc(C(F)(F)F)cc2)C3=N1` here?
The value was -3.67% (inactive).

With `COc1cccc(NC(=O)CN(C)C(C)C(=O)Nc2ccc(C#N)cc2)c1` (configuration not stated) as the compound, how does the “activation” value read?
Its value is -16.1% (inactive).

Which “activation” value does the source give for `CCCCn1c(CNC(=O)C23CC4CC(CC(C4)C2)C3)nnc1SCC(=O)Nc1ccc(C)cc1` here?
The value was -13.4% (inactive).

With `Cc1ccc(/C=N/NC(=O)CSc2nc3ccccc3o2)cc1` as the compound, how does the Potency read?
Its Potency is 11.2 µM (active).

For `Cc1ccc(-c2nn3c(=O)cc(CN4CCN(S(=O)(=O)c5ccc(Cl)cc5)CC4)nc3s2)cc1`, which “activation” value is on record?
Its value is 8.18% (inactive).

With `CCN1CCN(c2ccc(/C=C/c3ccnc4ccccc34)cc2)CC1` as the compound, how does the “activation” value read?
Its value is 3.84% (inactive).

For `CN(C(=O)c1ccccn1)c1nnc(-c2ccccn2)s1`, which Potency is on record?
Its Potency is 11.2 µM (active).

For `CCOc1ccc(OCC)c(NC(=O)CN(c2ccc(C)cc2)S(=O)(=O)c2c(C)n[nH]c2C)c1`, which “activation” value is on record?
The value was -79.3% (inactive).

For `Cc1ccc(-c2nnc(SCc3ccccc3C)o2)cc1`, which Potency is on record?
Its Potency is 11.2 µM (active).

With `CCOC(=O)CNc1nc(Cl)nc(Nc2ccc(OC)cc2OC)n1` as the compound, how does the “activation” value read?
The value was -30.3% (inactive).

Which “activation” value does the source give for `COc1ccc(-c2cc(-c3ccccc3)nc3c2COc2ccc(Cl)cc2-3)cc1` here?
The value was 13.1% (inactive).

For `COc1ccc(-c2cc(NCc3ccc(F)cc3)n3cnnc3n2)cc1`, which “activation” value is on record?
The value was 11.7% (inactive).

For `Cc1cccc(NC(=O)CSc2nc3c(oc4ccccc43)c(=O)n2-c2ccc(F)cc2)c1`, which “activation” value is on record?
Its value is -1.49% (inactive).

For `CCc1ccccc1NS(=O)(=O)c1ccc2nc(-c3ccccc3)[nH]c2c1`, which “activation” value is on record?
Its value is -11.7% (inactive).

Which “activation” value does the source give for `COc1ccccc1Cn1c(CO)nc2ccccc21` here?
Its value is 0% (inactive).

With `COc1cc(C)ccc1OCCSc1nc2ccc(NC(=O)c3ccc(C)cc3)cc2s1` as the compound, how does the “activation” value read?
Its value is -0.298% (inactive).

For `O=C(Cn1c(=O)n(Cc2ccccc2)c(=O)c2sc3ccccc3c21)Nc1ccccc1F`, which “activation” value is on record?
The value was 1.09% (inactive).

For `Cn1c(=O)c2c(nc(Oc3ccc(C#N)cc3)n2Cc2ccc(Cl)cc2Cl)n(C)c1=O`, which “activation” value is on record?
The value was 15% (inactive).

Which “activation” value does the source give for `COc1ccc(S(=O)(=O)NCc2cccn2Cc2cccc(C)c2)cc1Cl` here?
Its value is 9.1% (inactive).

Which “activation” value does the source give for `O=C(Nc1cccc2cccnc12)C(F)(F)F` here?
Its value is 32.5% (inactive).

For `O=C(Nc1ccc2c(c1)OCCO2)C1CCCC1`, which “activation” value is on record?
The value was 51.4% (inactive).

Which “activation” value does the source give for `Cc1ccc(CSc2nnc(-c3cnccn3)n2C)cc1` here?
Its value is 0% (inactive).
